The campaign covered roughly 370,000 compounds. About 3,700 (1%) were called active. What follows is part of a selection rich in actives, with near analogues and random picks from the rest. Unmarked numbers belong to inactive results.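 How the source made its calls: active means activation above the mean over all tested compounds plus 3 SD (cut at about 0.9% in these data); inactive means the rest.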
Tested on: Nuclear hormone receptor DAF-12 (Strongyloides stercoralis)
Assay: ssDAF-12 driven luciferase reporter activation – cell-based, luminescence, HEK293, GRIP1 co-expression, lit1-tk-luc, primary screen (AID 652126);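 further: 0% = DMSO-only wells and 100% = 3 µM delta7-dafachronic acid wells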
Conditions: HEK293 ssDAF-12/GRIP1 lit1-tk-luc reporter, at 6.8 µM, stronger effect = higher value, % of 3 µM dafachronic acid response

| Compound | activation |
| --- | --- |
| CNc1ccc([N+](=O)[O-])cc1C(=O)O | -1.81% |
| COc1ccc(CSc2nnc(-c3cccc(C)c3)n2C)cc1 | -1.19% |
| O=C(CCCCCN1C(=O)C2C3C=CC(C3)C2C1=O)Nc1ccccc1 (stereo not given) | -1.12% |
| FC(F)(F)c1cccc(NC(=S)OC2CCC23CCC(c2ccccc2)CC3)c1 (stereo not given) | -0.81% |
| Cc1c(C(=O)NC2CCCCC2)oc2ccccc12 | -0.81% |
| O=C1NC(Nc2nc3ccccc3s2)(C(F)(F)F)C(=O)N1C1CCCCC1 (stereo not given) | -1.03% |
| COC(=O)C1CN(Cc2cn(Cc3ccc(F)cc3)nn2)CCS(=O)(=O)N1Cc1ccc(Cl)cc1 (stereo not given) | -2.03% |
| CC(C)C(=O)Nc1ccc2c(c1)oc1ccccc12 | 1.28% (active) |
| COC(=O)c1sccc1NC(=O)c1ccc(Cl)cc1 | 0.94% (active) |
| O=C(c1ccncc1)N1CC[C@H]2[C@H](CCCN2Cc2ccc(F)cc2)C1 | -0.89% |
| C=CCn1c(SCC(N)=O)nnc1-c1ccccc1OC | -0.81% |
| O=S(=O)(Nc1ccc2nc(-c3ccco3)[nH]c2c1)c1ccccc1 | -0.88% |
| O=C(Nc1cccc(Cl)c1)c1cncn1-c1ccc(F)cc1 | -1.04% |
| CCOC(=O)[C@]12CCCCC/C=C\1N(Cc1ccc(OC)cc1)C(=O)[C@H]2CC(=O)NCCCN1CCCC1=O | -0.74% |
| COC(=O)[C@]12C[C@H](CC(=O)NCCCN3CCCC3=O)C(=O)N(CCc3ccc(OC)c(OC)c3)C1=C[C@H](COCc1ccccc1)O[C@@H]2C | -0.18% |
| O=C(Nc1cc(F)cc(F)c1)OC1CCC12CCC(c1ccccc1)CC2 (stereo not given) | -1.11% |
| CCOC(=O)c1cc2n(c1N)-c1ccccc1C2=O | 1.03% (active) |
| CCC(=O)Nc1ccc2nn(-c3ccc(F)cc3)nc2c1 | 1.14% (active) |
| Cc1nc2ccccc2n1CC(O)c1ccccc1 (stereo not given) | -1.14% |
| CC1CCN(c2ccc(C(=O)O)cc2NS(=O)(=O)c2ccc(Br)s2)CC1 | -1.7% |
| O=C(CSc1nnc(-c2ccccn2)n1-c1ccc(Cl)cc1)Nc1ccccc1-c1ccccc1 | -1.33% |
| COc1cc2ccccc2cc1C(=O)Nc1ccccc1C | 1.32% (active) |
| CC(=O)c1ccc(NC(=O)c2cc(-c3cccs3)on2)cc1 | -0.86% |

| Compound | activation |
| --- | --- |
| CC(NC(=O)c1ccccc1SCC(=O)N1CCCC1)c1ccccc1 (stereo not given) | -0.47% |
| N#CCCN(C(=O)COC(=O)C1CCN(c2ccc(C(F)(F)F)cn2)CC1)c1ccc(F)cc1 | -1.01% |
| O=c1c2c(nc3cc(-c4cccc(Cl)c4)[nH]n13)CCCC2 | 1.57% (active) |
| CSCCNC(=O)c1ccc2nc(Cc3ccccc3F)oc2c1 | 1.4% (active) |
| O=S1(=O)c2ccc(N3CCN(Cc4ccccc4F)CC3)cc2Oc2ccccc2CN1Cc1cn(Cc2ccc(Cl)cc2)nn1 | -1.5% |
| Cc1ccccc1C(=O)Nc1ccccc1Sc1ccccc1 | -1.24% |
| CN[C@H]1C[C@H]2c3cc(N4CCOCC4)ccc3CCN2C[C@H]1[C@H](C)O | -1.27% |
| COc1ccc(NC2=CC(=S)NC(C)(C)C2)cc1 | -0.87% |
| c1ccc(C2c3[nH]c4ccccc4c3CCN2Cc2cccn2-c2cccnc2)nc1 (stereo not given) | -1.17% |
| CCCCNC(=O)C[C@H]1C(=O)N(Cc2ccc(OC)cc2)C2=CCCC[C@@]21C(=O)OCC | -0.84% |
| COc1ccccc1OCc1nc2ccccc2s1 | 2.57% (active) |
| CN1[C@H](Cc2ccccc2)COc2cccc(N3CCSCC3)c2S1(=O)=O | -0.12% |
| CC(=O)Nc1nc2ncccn2c1-c1ccc(C(F)(F)F)cc1 | -0.67% |
| Oc1cc2c(cc1O)CN(C(=S)NCCc1ccc(Cl)cc1)CCC2 | -1.68% |
| Cc1c(C)c(C)c(S(=O)(=O)NCCc2ccccn2)c(C)c1C | 0.14% |
| COC(=O)C[C@@H]1C=C[C@@H](NS(=O)(=O)c2cccc(OC)c2)[C@@H](CO)O1 | -0.52% |
| COC(=O)C1CN(Cc2ccc(F)cc2)CCS(=O)(=O)N1Cc1ccc(Cl)cc1 (stereo not given) | -1.29% |
| COc1ccc(S(=O)(=O)N2CCOCC2)cc1C(=O)NC1CCCCC1 | -1.6% |
| Cn1c(=O)c(C(=O)Nc2ncccn2)c(O)c2ccccc21 | 2.21% (active) |
| COC(=O)Cc1cc(=O)oc2c(C)c(O)ccc12 | -1% |
| Clc1ccc(Nc2nc(-c3cccs3)cs2)nc1 | 1.83% (active) |
| Brc1ccccc1C1N=C(c2ccccc2)NO1 (stereo not given) | 1.18% (active) |
| O=C(Nc1ccccc1[N+](=O)[O-])C1C(c2ccccc2)=C1c1ccccc1 | -1.13% |

| Compound | activation |
| --- | --- |
| O=C(COc1ccccc1Cl)Nc1ccc(C(=O)c2ccc(C(=O)O)cc2)cc1 | -1.01% |
| CN(C)CCNC(=O)Cc1ccc([N+](=O)[O-])cc1 | -0.65% |
| COC(=O)c1ccc(-n2cnc3ccccc32)nc1 | -0.78% |
| COc1ccc(CC(=O)NCc2nnc(SCC(=O)Nc3ncc(C)s3)n2C)cc1 | -1.52% |
| COC(=O)C1CN(CC(C)C)CCS(=O)(=O)N1Cc1ccc(F)cc1 (stereo not given) | -1.13% |
| COc1ccc(C(=O)CC(=O)c2ccc(C)cc2)c(O)c1 | -1.3% |
| O=C(CCl)NC1CCCCN(Cc2cccc(C(F)(F)F)c2)C1=O (stereo not given) | -1.24% |
| CCOc1ccc(-n2c(SCC(=O)Nc3cc(C)c(NC(=O)c4ccccc4)cc3OC)nnc2-c2cccc(Cl)c2)cc1 | -1.5% |
| C=CCn1c(SCC(=O)/C(C#N)=C(\C)N)nc2sc(C)c(C)c2c1=O | -1.37% |
| CC(C)CNC(=O)OCc1cn(Cc2ccc(F)cc2)nn1 | -0.96% |
| COc1ccccc1C(=O)COC(=O)CSCC(=O)Nc1cc(C)on1 | 1.36% (active) |
| COc1ccc(C2CC=C(C(=O)O)C(c3ccccc3F)N2S(=O)(=O)c2ccc(C)cc2)cc1OC (stereo not given) | 1.37% (active) |
| COC(=O)c1sccc1NC(=O)CCC1CCCC1 | -0.73% |
| CC(C)(C)c1ccc(C(=O)Nc2cc(Cl)c(Br)cc2C(=O)O)cc1 | -1.31% |
| CCOC(=O)[C@]12CCCC=C1N(Cc1ccc(OC)cc1)C(=O)[C@@H]2CC(=O)NCc1cccs1 | -1.35% |
| Cc1ccc(C2=NN(C)c3nc4ccccc4n3C2)cc1 | 1.2% (active) |
| Cc1cccc(N2CCN(C(=O)C3CCN(S(=O)(=O)c4cnc[nH]4)CC3)CC2)c1C | -0.57% |
| CN(CCc1ccccc1)C(=O)Cn1nc(-c2ccccc2)ccc1=O | -0.4% |
| Cc1ccc(S(=O)(=O)N2[C@@H](c3ccccc3F)C(C(=O)O)=CC[C@H]2c2ccc(Cl)cc2)cc1 | -1.05% |
| CC(C)Cc1cc(C(=O)Nc2cc(Br)ccc2O)no1 | -1.29% |
| COc1ccc(-n2c(SCC(=O)NC3CCCC3)nnc2-c2ccncc2)cc1 | -0.71% |
| N#Cc1ccc(OC[C@@H](O)CN2CCC(C(O)(c3ccccc3)c3ccccc3)CC2)c(F)c1 | -1.58% |
| COc1cncc(-c2cnc3sc(NCCc4ccccn4)nn23)c1 | -1.45% |

| Compound | activation |
| --- | --- |
| COc1cccc(N(CC(=O)NCCSc2ccccn2)S(C)(=O)=O)c1 | -1.16% |
| Cc1ccc(S(=O)(=O)N2[C@@H](c3cccc(Cl)c3)C(C(=O)O)=CC[C@H]2c2ccc(Cl)c(Cl)c2)cc1 | -1.12% |
| Cc1cc(S(=O)(=O)N2CCOCC2)ccc1OCC(=O)Nc1cccc(C(F)(F)F)c1 | -1.62% |
| CN(C)c1nc(N)nc(CSc2ccccn2)n1 | -1.25% |
| COc1cccc(C(=O)OCc2cc(=O)oc3c(C)c(C)ccc23)c1OC | 1.06% (active) |
| COc1ccc(Nc2nc(-c3ccccc3)cs2)cc1 | 4.09% (active) |
| CC(c1ccccn1)N(C)C(=O)c1ccc2nc(Cc3cccc(Cl)c3)oc2c1 (stereo not given) | 0.07% |
| COC(=O)[C@]12C[C@H](CC(=O)NCc3ccccc3)C(=O)N(CCc3ccc(OC)c(OC)c3)C1=C[C@H](C(C)(C)C)O[C@@H]2C | -1.28% |
| COc1ccccc1-c1nnc(NC(=O)c2cccc(N3C(=O)CCC3=O)c2)o1 | 1.57% (active) |
| COC(=O)C[C@@H]1CC[C@@H]2[C@@H](COc3ccc(NC(=O)Nc4ccc(F)c(F)c4)cc3C(=O)N2C)O1 | -1.37% |
| O=C(Nc1ccc(Br)cc1)OCCN1C(=O)CCC12CCC(c1ccccc1)CC2 (stereo not given) | -0.35% |
| Cc1ccc(S(=O)(=O)N2CCN(CC(=O)N/N=C/c3ccc(Br)s3)CC2)cc1 | -1.5% |
| C=CCN1C(=O)[C@@H](CC(=O)NCC2CCCCC2)[C@]2(C(=O)OC)CCCCC=C12 | -1.59% |
| C/C(=N/NC(=O)c1ccc(Br)o1)c1ccc(C)o1 | 1.57% (active) |
| CCN(CCNC(=O)C1=C(C)C(=O)OC12CCC(C)CC2)c1ccccc1 (stereo not given) | 3.96% (active) |
| CN(Cc1c(F)cccc1Cl)C(=O)CNC(=O)c1ccc2c(c1)OCO2 | -0.2% |
| O=C(N/N=C/c1sc(N2CCCCC2)nc1-c1cccs1)c1cccnc1 | -1.2% |
| CCSC1=C(C#N)C(=O)n2c1cc1c2CCCC1 | -0.32% |
| C=C1C(C(C)C)N(C)C2=NC(c3ccccc3)CC(=O)N12 (stereo not given) | -1.49% |
| CC1=C(N2CCN(c3ncccn3)CC2)CCC1=O | -1.32% |
| Nn1c(SCC(=O)Nc2ccc(S(N)(=O)=O)cc2)nnc1-c1n[nH]c2c1CCC2 | -0.68% |

From PubChem BioAssay AID652126 (The Scripps Research Institute Molecular Screening Center, 2013)
